Screening results (PubChem BioAssay)
HT1080 IDH1KD tx = qHTS for induction of synthetic lethality in tumor cells producing 2HG: qHTS for the HT-1080-IDH1KD cell line; Potency, µM (highest dose often 46.1 µM), hits mostly cytotoxic; HT-1080 IDH1 knockdown viability, ATP luminescence, 48 h; hit rate 2% among 360,000
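HT-1080-IDH1KD cells (IDH1 knocked down), 750/well in RPMI with 5% FBS, treated with compound 48 h at 37 degrees C. Viability by CellTiter-Glo luminescence, normalised to DMSO and no-cell wells; concentration-response curves classed.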
ATXN2 expr inh = Primary qHTS for Inhibitors of ATXN expression; Potency, µM (titrated, usually from 57 µM), most hits filed as inhibitors; AID 1745845, 2022; hit rate 0.72% among 360,000; HEK-293 ATXN2-luciferase reporter, luminescence, 24 h; note: nearly all actives have a fitted effect of over 55% in size
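ATXN2-luciferase reporter cells (luciferase flanked by upstream and downstream ATXN2 gene portions) were treated 24 h at 37 °C with compounds at up to 57 uM. SteadyGlo luminescence gave expression; GF-AFC fluorescence gave viability.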
KB-V1 MDR tox = qHTS assay for MDR1-selective chemotherapeutics: Primary screen using the drug-selected MDR subline cells KB-V1; AID 1347076, 2019; hit rate 3.4% among 400,000; KB-V1 MDR cells viability, CellTiter-Glo, 72 h; Potency, µM (top dose mostly 46.1 µM), most hits filed as cytotoxic; note: nearly all actives have a fitted effect of over 60% in size
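Readout: CellTiter-Glo luminescence, 10 min after addition. Cells: KB-V1 MDR subline, 72 h at 37 degrees C with compound. Analysis: corrected, normalized data fitted to concentration-effect curves.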
KB-3-1 tox = qHTS assay for MDR1-selective chemotherapeutics: Primary screen using the parental adenocarcinoma cell KB-3-1. hit rate 1.4% among 400,000. KB-3-1 viability, CellTiter-Glo ATP luminescence, 72 h. AID 1347075, 2019. Potency, µM (top dose mostly 46.1 µM), hits mostly cytotoxic; note: nearly all actives have a fitted effect of over 60% in size
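KB-3-1 cells, DMEM (no phenol red) + 10% FBS; compound by pin transfer, 72 h, 37 °C. Readout: CellTiter-Glo luminescence after 10 min. Data normalized, curve-fitted.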
ATXN viability = Viability Counterscreen for Primary qHTS for Inhibitors of ATXN expression; Potency, µM (top dose mostly 56.7 µM), usual class: cytotoxic; S2 cells (HEK-293 line with an ATXN2-luciferase reporter) viability, CellTiter-Fluor protease fluorescence, 24 h; AID 651635, 2014; hit rate 0.49% among 400,000; note: nearly all actives have a fitted effect of over 40% in size
HT1080-NT tox = qHTS for induction of synthetic lethality in tumor cells producing 2HG: qHTS for the HT-1080-NT fibrosarcoma cell line; AID 686970, 2013; HT-1080-NT fibrosarcoma viability, CellTiter-Glo ATP luminescence, 48 h; Potency, µM (top dose mostly 46.1 µM), actives largely listed as cytotoxic; hit rate 1.6% among 360,000;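 note: NT is the 2HG producing partner of a matched IDH1 knockdown line; nearly all actives have a fitted effect of over 55% in size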
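Viability by CellTiter-Glo luminescence after 48 h compound exposure at 37C of HT-1080-NT cells (750/well, RPMI, 5% FBS). % activity scaled between DMSO wells and medium-only wells, then curve-fitted and categorized by curve class.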
Of the large screens only hits and unclear results are named; the others gave an inactive call. An excerpt weighted towards active compounds, which were near 6.2% of everything screened. Calls come from the whole dose curve; as a rule, active = well fitted curve in the direction sought with a large enough effect; inconclusive = small, poorly fitted or top-dose-only effect, or another doubt; inactive = no such curve, though single readings can be large; an effect the other way counts as inactive or inconclusive.

Cc1ccc(Cl)cc1N1CCN(C(=O)Cn2ncc3c([nH]c4ccccc43)c2=O)CC1	KB-V1 MDR tox inconclusive (no result: HT1080 IDH1KD tx, HT1080-NT tox)
COc1ccccc1-c1nc(S(=O)(=O)c2ccccc2)c(N2CCC(C)CC2)o1	ATXN viability inconclusive (no result: HT1080 IDH1KD tx, HT1080-NT tox)
O=C1N/C(=N/c2ccccn2)SC1Cc1ccccc1 (stereo unspecified)	HT1080 IDH1KD tx 10µM, KB-V1 MDR tox inconclusive, HT1080-NT tox inconclusive
O=S(=O)(c1ccc(Cl)cc1)n1ccc(-c2cccc(OCc3c(F)cccc3Cl)c2)n1	none
CCc1ccc(NC(=O)c2ccc(F)c(S(=O)(=O)NCC3COc4ccccc4O3)c2)cc1 (stereo unspecified)	ATXN2 expr inh inconclusive, KB-V1 MDR tox 3.3µM, KB-3-1 tox inconclusive, ATXN viability inconclusive
CCc1cccc2c(C(=O)C(NC(C)CC)c3ccccc3)c[nH]c12 (stereo unspecified)	HT1080 IDH1KD tx inconclusive, ATXN viability inconclusive, HT1080-NT tox 20.6µM
CCCN(Cc1cc2cc(C)ccc2[nH]c1=O)C(=O)c1cccc(OC)c1	KB-V1 MDR tox 7.31µM, KB-3-1 tox 16.4µM
O=C(NCCCc1nc2ccccc2n1CCOc1ccccc1)C1CCCCC1	none (no result: HT1080 IDH1KD tx, ATXN2 expr inh, ATXN viability, HT1080-NT tox)
COc1cc(/C=N/n2nnnc2Nc2ccccc2)cc(OC)c1OC	KB-V1 MDR tox 2.6µM
NS(=O)(=O)c1ccc(NC2=CC(=O)C(=O)c3ccccc32)cc1	HT1080 IDH1KD tx inconclusive, ATXN2 expr inh inconclusive, KB-3-1 tox inconclusive, HT1080-NT tox inconclusive
CS(=O)(=O)N(CC(=O)N1CCN(c2ccc(F)cc2)CC1)c1cccc(Cl)c1	KB-V1 MDR tox 9.2µM
COc1ccc(OC)c(N(CC(=O)N2CCC(C)CC2)S(=O)(=O)c2ccccc2)c1	KB-V1 MDR tox 7.31µM, ATXN viability inconclusive
Cc1cc(C)nc(Nc2nc(C(N)Cc3ccc(F)cc3)cs2)n1 (stereo unspecified)	HT1080 IDH1KD tx 13µM, KB-V1 MDR tox inconclusive, KB-3-1 tox inconclusive, ATXN viability inconclusive, HT1080-NT tox inconclusive
C=CCn1c(SCC(=O)N2CCCCCC2)nc2ccccc2c1=O	none
Cc1c(C(=O)NCc2ccc([N+](=O)[O-])cc2)sc(=O)n1Cc1ccc2c(c1)OCO2	KB-V1 MDR tox 15µM, HT1080-NT tox inconclusive
COc1ccc(C2=Nc3ccccc3NC(c3cccs3)=N2)cc1	none (no result: HT1080 IDH1KD tx, HT1080-NT tox)
O=C(NCc1ccc(Cl)c(Cl)c1)c1cc(C2CCCCN2C(=O)c2ccccn2)on1 (stereo unspecified)	none
C#CCOCCOCCOCCNc1nc(N2CCN(C(=O)CCCCCCCCCCNC(=O)[C@H](CCCCN)n3cc(CCO)nn3)CC2)nc(N2CCN(C(=O)CCCCCCCCCCNC(=O)[C@H](CCCCN)n3cc(C[C@@H](C)CC)nn3)CC2)n1	HT1080 IDH1KD tx inconclusive, ATXN viability inconclusive, HT1080-NT tox inconclusive
O=C(Nc1ccc(N2CCCC2)cc1)c1cccc(F)c1	KB-3-1 tox inconclusive
COc1ccc(CCN2C(=S)NC3CC2(C)Oc2ccc([N+](=O)[O-])cc23)cc1OC (stereo unspecified)	HT1080 IDH1KD tx inconclusive, KB-V1 MDR tox 6.5µM
COc1ccc(C(=O)N2CCCC2)cc1S(=O)(=O)N1CCOCC1	KB-3-1 tox 23µM
COc1ccc(CC(N)c2csc(NC(=O)NCCc3ccccc3)n2)cc1 (stereo unspecified)	HT1080 IDH1KD tx inconclusive, ATXN2 expr inh inconclusive, ATXN viability inconclusive, HT1080-NT tox inconclusive
Oc1cccnc1SCc1ccccc1	none
Cc1cccc(NC(=O)c2onc3c2CCCC3)n1	HT1080 IDH1KD tx inconclusive, KB-V1 MDR tox 13µM, KB-3-1 tox inconclusive
Fc1ccc(NC(=S)NC2CCN(Cc3ccccc3)CC2)cc1	none (no result: ATXN2 expr inh)
COc1ccc(-c2cc(=O)c3ccccc3[nH]2)cc1	none
CCc1ccc(N2C(=O)Nc3ccc(Br)cc3C2(O)C(=O)NCCN(C)C)cc1 (stereo unspecified)	none
CN(CCNC(=O)c1c[nH]c2c1ccc1ccccc12)CCNC(=O)c1c[nH]c2c1ccc1ccccc12	HT1080 IDH1KD tx inconclusive, ATXN2 expr inh inconclusive, KB-V1 MDR tox inconclusive, KB-3-1 tox inconclusive, ATXN viability 35µM, HT1080-NT tox inconclusive
